Screening results as filed in PubChem BioAssay.
3T3 cytotox = kills NIH 3T3 cells; AID 1345082; NIH 3T3 viability, CellTiter-Glo ATP luminescence, 48-72 h; Potency, µM (doses to about 96.7 µM), without a hit: at the top dose activity change, negative = cytotoxicity, usual class: inhibitors; 94,000 tested, 4.3% active; further: on the % scale 0 is the no-effect control and ±100 the full control effect; nearly all actives have a fitted effect of over 55% in size
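Cells were seeded at 400 per well, treated with pin-transferred compound, and kept 48 or 72 hr at 37 °C before CellTiter-Glo addition and luminescence imaging of cellular ATP.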
HEK293 tox = cytotoxic compounds in HEK 293 cells; HEK 293 viability, ATP luminescence (CellTiter-Glo), 48-72 h; 94,000 tested, 6.6% active; Potency, µM (titrated, usually from 115 µM), without a hit: at the top dose activity change, negative = cytotoxicity, most hits filed as inhibitors; AID 1345083; further: on the % scale 0 is the no-effect control and ±100 the full control effect; nearly all actives have a fitted effect of over 60% in size
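HEK 293 cells seeded at 250 cells/well were exposed to compound for 48 or 72 hr at 37 degree Celsius. Viability taken as ATP content by CellTiter-Glo luminescence.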
NPR1 antag = blocks ANP-stimulated signaling of human Npr1 receptor. P16066. HEK293 hNpr1 GloSensor cGMP, ANP-stimulated luminescence. Potency, µM (titrated, usually from 46.3 µM), without a hit: at the top dose activity change, negative = inhibition, hits mostly inhibitors. 76,000 tested, 1.6% active; calls by dose curve; further: on the % scale 0 is the no-effect control and ±100 the full control effect; nearly all actives have a fitted effect of over 60% in size
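HEK293 cells stably expressing human Npr1 and cGMP GloSensor pGS-40F, loaded 2 h with 2% GloSensor reagent, given compound 30 min at room temperature. Luminescence read before and 20 min after 0.1 nM hNppA.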
GPT2 inh = blocks human glutamate pyruvate transaminase 2; Recombinant GPT2, coupled pyruvate oxidase/HRP Amplex Red fluorescence; AID 1671188; Potency, µM (doses to about 57.7 µM), inactives show top-dose activity change, negative = inhibition, usual class: inhibitors; 100,000 tested, 0.25% active; further: on the % scale 0 is the no-effect control and ±100 the full control effect; nearly all actives have a fitted effect of over 60% in size
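GPT2 10ng/uL, a-KG 250uM, L-Ala 2mM, HEPES pH7.5 + 0.0001% Tween; 30 min RT. Then Amplex mix (PO/HRP/ThPP), 30 min RT dark, fluorescence. AOA 50uM used as positive control.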
FLuc inh-1 = Photinus pyralis luciferase inhibition; 76,000 tested, 2.5% active; P08659; purified P. pyralis luciferase, luminescence, biochemical; Potency, µM (titrated, usually from 115 µM), hits mostly inhibitors; further: on the % scale 0 is the no-effect control and ±100 the full control effect; nearly all actives have a fitted effect of over 65% in size
Target sequence (P08659 whole entry, looked up): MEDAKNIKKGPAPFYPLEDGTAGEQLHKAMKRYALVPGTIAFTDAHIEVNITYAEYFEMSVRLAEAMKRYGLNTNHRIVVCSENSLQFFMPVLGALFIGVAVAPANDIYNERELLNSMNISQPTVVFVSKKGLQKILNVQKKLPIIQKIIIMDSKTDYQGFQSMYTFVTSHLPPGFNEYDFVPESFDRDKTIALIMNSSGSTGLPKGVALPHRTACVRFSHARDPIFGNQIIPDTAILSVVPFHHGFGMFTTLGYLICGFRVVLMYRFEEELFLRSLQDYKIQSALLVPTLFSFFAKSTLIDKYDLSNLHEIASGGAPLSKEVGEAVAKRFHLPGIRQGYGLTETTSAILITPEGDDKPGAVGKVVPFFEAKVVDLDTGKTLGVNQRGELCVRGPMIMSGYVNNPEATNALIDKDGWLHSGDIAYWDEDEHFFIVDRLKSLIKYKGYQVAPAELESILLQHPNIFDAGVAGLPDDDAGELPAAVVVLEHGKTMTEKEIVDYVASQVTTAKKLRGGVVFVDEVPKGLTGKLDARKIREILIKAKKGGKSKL
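Purified P. pyralis luciferase (10nM final) in 50mM Tris acetate pH 7.5, 10mM Mg acetate, 0.01% Tween-20, 0.05% BSA with 10uM D-luciferin and 10uM ATP. Compounds titrated qHTS. Luminescence imaged on CCD.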
FLuc SDR -ATP = firefly luciferase binding stabilization, ATP absent; shares compounds with FLuc inh-1; Purified FLuc-C-HiBiT, Nano-Glo HiBiT luminescence, no ATP; Potency, µM (doses to about 32.7 µM), for the others: at the top dose activation (signal gain), hits mostly activators; 1,300 tested, 7.8% active; AID 1963318; further: nearly all actives have a fitted effect of over 55% in size
FLuc SDR ATP = stabilizes firefly luciferase with ATP present; shares compounds with FLuc inh-1; purified FLuc-C-HiBiT + ATP, HiBiT complementation luminescence; Potency, µM (doses to about 32.7 µM), for inactives: at the highest dose activation (gain of signal), actives largely listed as activators; 1,300 tested, 8.7% active; AID 1963319;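 further: signal reports ligand binding via conformational change of the enzyme rather than luciferase catalysis; % of control where 0% means no effect; nearly all actives have a fitted effect of over 55% in size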
FLuc inh-2 = blocks firefly luciferase enzymatic activity; shares compounds with FLuc inh-1; purified FLuc-C-HiBiT enzyme, luciferin luminescence; Potency, µM (titrated, usually from 32.7 µM), inactives show at the top dose activity change, negative = inhibition, usual class: inhibitors; 1,300 tested, 42% active; further: on the % scale 0 is the no-effect control and ±100 the full control effect; nearly all actives have a fitted effect of over 70% in size
* = called active by the depositor; [ ] = remark or other dose. Sampled rows, rich in hits. Any-hit rate of the full collection: about 10%. Unless noted, the call rests on the fitted dose curve; in most records, active means well fitted curve in the direction sought with a large enough effect; inconclusive means small, poorly fitted or top-dose-only effect, or another doubt; inactive means no such curve, though single readings can be large; an effect the other way counts as inactive or inconclusive. Potency means the concentration at half of the fitted maximal effect.

`COc1ccc(Nc2cnc3ccc(N4CCOCC4)nn23)cn1` gave 3T3 cytotox inconclusive, HEK293 tox inconclusive, NPR1 antag -1.0%[70.6 µM], GPT2 inh inconclusive and FLuc inh-1 inactive.
`Nc1nc2c(ncn2COCCO)c(=O)[nH]1` gave GPT2 inh inconclusive, FLuc SDR -ATP 17.7%, FLuc SDR ATP 13.9% and FLuc inh-2 -0.8%.
`CC(=O)N1CCNc2cc(-c3cccc(N4CCOCC4)c3)ncc2C1` gave FLuc SDR -ATP 24.5%[49.3 µM], FLuc SDR ATP 16.8%[49.3 µM] and FLuc inh-2 inconclusive.
Screening COCCn1cnnc1CCNC(=O)c1oc2cc(OC)ccc2c1C returned 3T3 cytotox -1.0%, HEK293 tox -0.4%, NPR1 antag -0.7%, GPT2 inh inactive[11.5 µM] and FLuc inh-1 inactive.
CC(=O)N1CCCN(c2cc(Cl)nc3ccnn23)CC1 was read as 3T3 cytotox -19.1%[138 µM], HEK293 tox -21.5%[172 µM], NPR1 antag 31.4%[70.6 µM], GPT2 inh inconclusive and FLuc inh-1 inactive.
Screening CCOC(=O)C1CCCN(c2ncnc3c2cnn3-c2ccc(C)c(Cl)c2)C1 (centres undefined) returned FLuc SDR -ATP 12.2%, FLuc SDR ATP 10.1% and FLuc inh-2 -5.8%.
`O=C(NCCc1ccccc1Cl)c1ccc2c(c1)nc1n2CCCCC1` gave FLuc SDR -ATP 3.94µM*, FLuc SDR ATP inconclusive and FLuc inh-2 1.11µM*.
c1ccc(COc2ccc(CN3CCSCC3)cc2)nc1 was read as 3T3 cytotox inactive, HEK293 tox inconclusive, NPR1 antag 3.4%, GPT2 inh 2.2%, FLuc inh-1 10µM*, FLuc SDR -ATP 21.1%, FLuc SDR ATP 15.1% and FLuc inh-2 inconclusive.
For CNC(=O)c1cc(C2CC2)nc2c1c(C1CCCN(C(=O)c3ccc(C)cc3)C1)nn2C (centres undefined) the results were 3T3 cytotox -26.8% and HEK293 tox inconclusive.
For O=c1c2nc(N3CCC(c4ccccc4)CC3)ccc2ncn1C1CC1 the results were 3T3 cytotox inconclusive, HEK293 tox 89.1µM*, NPR1 antag inconclusive, GPT2 inh -1.7%[88.5 µM], FLuc inh-1 1.41µM*, FLuc SDR -ATP 20.2µM*, FLuc SDR ATP inconclusive and FLuc inh-2 3.6µM*.
For Cc1ccc(CN2CCc3nc(C(=O)Nc4cccnc4)oc3CC2)o1 the results were 3T3 cytotox -21.1%[138 µM], HEK293 tox inconclusive, NPR1 antag -10.1%[70.6 µM], GPT2 inh 3.6%[88.5 µM] and FLuc inh-1 inconclusive.
Cc1ccc(Cl)cc1N1CCN(C(=O)CCn2ccn3nc4c(c3c2=O)CCCC4)CC1 was read as 3T3 cytotox inconclusive, HEK293 tox inconclusive, NPR1 antag inconclusive, GPT2 inh inactive and FLuc inh-1 inactive.
Cc1ccc(-c2noc(-c3nc(C(C)C)no3)n2)cc1 was read as 3T3 cytotox -4.6%, HEK293 tox -10.0%, NPR1 antag -20.0%, GPT2 inh -9.6%, FLuc inh-1 7.08µM*, FLuc SDR -ATP 10.2%, FLuc SDR ATP 11.2% and FLuc inh-2 inconclusive.
`CC[n+]1c(/C=C/N(C)c2ccccc2)n(-c2ccccc2)c2ccc(-c3nc4ccccc4s3)cc21` gave FLuc SDR -ATP 8.9%, FLuc SDR ATP 6.7% and FLuc inh-2 inconclusive.
For O=C(CCC1CCN(C(=O)c2ccccc2F)CC1)NCc1ccco1 the results were 3T3 cytotox -8.9%, HEK293 tox -22.8%, NPR1 antag -7.5%, GPT2 inh -16.0% and FLuc inh-1 inconclusive.
O=C(O)c1ccc(-c2noc(-c3ccccc3C(F)(F)F)n2)cc1 was read as FLuc SDR -ATP 13.9%, FLuc SDR ATP inconclusive and FLuc inh-2 inconclusive.
For Cc1ccc(-c2cc3c(=O)n(CCNC(=O)c4cccnc4)ccn3n2)c(C)c1 the results were 3T3 cytotox inconclusive, HEK293 tox inconclusive, NPR1 antag 5.0%, GPT2 inh inactive, FLuc inh-1 8.91µM*, FLuc SDR -ATP 30.3%, FLuc SDR ATP inconclusive and FLuc inh-2 inconclusive.
Screening CC1CCCN1c1ccc(C(=O)N2CCC(Oc3cccnc3)CC2)cn1 (centres undefined) returned 3T3 cytotox inconclusive, HEK293 tox -28.9%, NPR1 antag 0.7%, GPT2 inh inactive and FLuc inh-1 inactive.
Screening COCC(=O)N1CCc2nc(C)nc(-c3ccc(OC)cc3)c2C1 returned 3T3 cytotox -29.2%[138 µM], HEK293 tox -23.0%[172 µM], NPR1 antag 1.8%[70.6 µM], GPT2 inh inactive, FLuc inh-1 inactive, FLuc SDR -ATP 10.2%[49.3 µM], FLuc SDR ATP 7.9%[49.3 µM] and FLuc inh-2 -5.1%[49.3 µM].
For C#CCn1c(/C=C/c2ccc(Cl)cc2)nc2ccccc21 the results were FLuc SDR -ATP 3.94µM*, FLuc SDR ATP inconclusive and FLuc inh-2 0.624µM*.
COc1ccc(-c2ccc3nnc(CNC(=O)c4cccc(NC(C)=O)c4)n3n2)cc1 was read as 3T3 cytotox -14.0%, HEK293 tox -15.8%, NPR1 antag 5.6%, GPT2 inh inactive and FLuc inh-1 inactive.
`Cc1ccccc1C(=O)N1CCN(c2cc(-c3cccs3)[nH]n2)CC1` gave 3T3 cytotox inconclusive, HEK293 tox inconclusive, NPR1 antag -3.7%, GPT2 inh 2.7% and FLuc inh-1 inactive.
For O=C(Nc1onc2c1CCCC2)c1ccccc1 the results were FLuc SDR -ATP 18.4%, FLuc SDR ATP inconclusive and FLuc inh-2 inconclusive.
Cc1ccc(CN2C(=O)OC(c3cccc(NC(=O)c4ccc(C)cc4)c3)C2C(=O)NCC(C)C)cc1 (centres undefined) was read as 3T3 cytotox -23.5%, HEK293 tox inconclusive, NPR1 antag inconclusive, GPT2 inh 3.8%, FLuc inh-1 7.08µM*, FLuc SDR -ATP 13.0%, FLuc SDR ATP 11.1µM* and FLuc inh-2 inconclusive.
